Assay outcomes (PubChem BioAssay)
An excerpt weighted towards active compounds, which were near 11% of everything screened.
NPR1 antag = Natriuretic polypeptide receptor (hNpr1) antagonism - Primary qHTS | Potency, µM (top dose mostly 46.3 µM), usual class: inhibitors | HEK293 hNpr1 GloSensor cGMP, ANP-stimulated luminescence | 1.6% of 76,000 active | AID 1347048, 2019; calls by dose curve; note: nearly all actives have a fitted effect of over 60% in size
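HEK293 cells stably expressing human Npr1 and cGMP GloSensor pGS-40F, loaded 2 h with 2% GloSensor reagent, given compound 30 min at room temperature. Luminescence read before and 20 min after 0.1 nM hNppA.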
NIH3T3 tox = Cytotoxic Profiling in NIH 3T3 Cell Line of Diverse Libraries Using Quantitative High-Throughput Screening. 4.3% of 94,000 active. Potency, µM (titrated, usually from 96.7 µM), usual class: inhibitors. NIH 3T3 viability, CellTiter-Glo ATP luminescence, 48-72 h. AID 1345082, 2018; note: nearly all actives have a fitted effect of over 55% in size
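Mouse fibroblast NIH 3T3 cells, 400 per well, received compound via pintool and were incubated for 48 or 72 hr prior to CellTiter-Glo ATP luminescence measurement.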
HEK cytotox = Cytotoxic Profiling in HEK 293 Cell Line of Diverse Libraries Using Quantitative High-Throughput Screening | HEK 293 viability, ATP luminescence (CellTiter-Glo), 48-72 h | Potency, µM (highest dose often 115 µM), usual class: inhibitors | 6.6% of 94,000 active | AID 1345083, 2018; note: nearly all actives have a fitted effect of over 60% in size
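Viability of HEK 293 cells, plated at 250 cells/well, was judged by cellular ATP after compound treatment for 48 or 72 hr. Luminescence was imaged 10 min after CellTiter-Glo addition at room temperature.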
FLuc inh = Firefly luciferase inhibition profiling of diverse chemical library using quantitative high-throughput screening; Luciferin 4-monooxygenase (Photinus pyralis), P08659; purified P. pyralis luciferase, luminescence, biochemical; Potency, µM (top dose mostly 115 µM), hits mostly inhibitors; 2.5% of 76,000 active; note: nearly all actives have a fitted effect of over 65% in size
Target sequence (P08659 whole entry, looked up): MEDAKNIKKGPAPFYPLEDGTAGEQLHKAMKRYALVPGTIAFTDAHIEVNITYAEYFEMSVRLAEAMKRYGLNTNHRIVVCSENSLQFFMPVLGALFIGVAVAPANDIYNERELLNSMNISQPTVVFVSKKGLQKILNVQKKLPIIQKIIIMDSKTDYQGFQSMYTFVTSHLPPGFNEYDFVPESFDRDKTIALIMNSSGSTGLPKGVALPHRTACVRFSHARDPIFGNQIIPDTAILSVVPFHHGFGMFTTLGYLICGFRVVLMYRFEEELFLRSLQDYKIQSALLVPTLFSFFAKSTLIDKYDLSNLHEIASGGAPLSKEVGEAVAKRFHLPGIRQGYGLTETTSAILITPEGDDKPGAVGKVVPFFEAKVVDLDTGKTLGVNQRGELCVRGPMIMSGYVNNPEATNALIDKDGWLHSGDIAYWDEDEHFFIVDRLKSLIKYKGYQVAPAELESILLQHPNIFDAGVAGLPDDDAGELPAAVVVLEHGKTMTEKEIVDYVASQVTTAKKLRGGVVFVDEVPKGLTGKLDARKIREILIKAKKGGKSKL
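Luminescence read by CCD imaging after purified firefly luciferase (10nM final) was added to substrate buffer holding 10uM D-luciferin and 10uM ATP, pH 7.5, pre-dosed with compound.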
Numbers stand for hits; 0 = inactive; ? = inconclusive; - = not tested or not shown; ! = not confirmed by another sample. Unless noted, calls come from the whole dose curve; as a rule, active = well fitted curve in the direction sought with a large enough effect; inconclusive = small, poorly fitted or top-dose-only effect, or another doubt; inactive = no such curve, though single readings can be large; an effect the other way counts as inactive or inconclusive.

SMILES	NPR1 antag	NIH3T3 tox	HEK cytotox	FLuc inh
C=CCOc1cc(C)c2c(c1C)[C@H](O)C([C@H](C)C(=O)N(C)Cc1ccccc1)CC2 (stereo partly specified)	0	70.8µM	?	0
COc1ccccc1C(=O)N1CCC(Cc2nc(-c3ccccc3)no2)CC1	?	?	?	0
COc1ccccc1C(=O)N1CCN(Cc2ccccc2-c2ccc(C)c(Cl)c2)CC1	-	35.5µM	?	-
O=C(Cc1ccccn1)NC1CCN(c2nc3ncccc3o2)CC1	0	0	0	0
Cc1noc(-c2cn(C3CCN(C(=O)c4ccc5[nH]ccc5c4)CC3)nn2)n1	0	0	0	0
OC[C@H]1CCN(Cc2ccc(-c3cccc(Cl)c3Cl)o2)C[C@@H]1O	10µM	0	?	?
CC1(C)[C@H](Cc2cc(CCO)on2)C[C@@H]1N(S(C)(=O)=O)S(C)(=O)=O	0	0	0	0
CCOC(=O)C1CCN(C(=O)c2cc3c(n2C)CCN(Cc2ccccc2)C3)CC1	0	0	?	0
CC(CCc1ccccc1)NC(=O)CN1C(=O)NC(c2ccc(Cl)cc2)C2=C1COC2=O (stereo unspecified)	0	?	39.8µM	0
COc1ccc2nc(C[C@@H]3C[C@@H](C(C)C)[C@H](CNC(=O)CCC(=O)O)C=C3C)[nH]c2c1	0	0	0	0
COc1ccc(Cn2c(=O)c(C(=O)N3CCN(C(=O)c4ccccc4C)CC3)nc3cccnc32)cc1	-	0	0	-
CN(Cc1ccc(F)cc1)C(=O)c1cn(Cc2ccccc2C(F)(F)F)nn1	0	?	7.9µM	0
O=C(Cc1cccc(F)c1)NC1CCN(c2cc(-c3ccc(F)cc3)[nH]n2)C1 (stereo unspecified)	0	?	?	0
COCCN1CCNc2cc(-c3ccc(Oc4ccccc4)cc3)ncc2C1	?	44.7µM	50.1µM	28.2µM
CC(=O)N1CCC(N2CC[C@@H](CO)N(C)c3nc(C)ccc3C2)CC1	0	44.7µM	79.4µM	0
O=C(Nc1ccon1)c1cnc2n[nH]c(-c3ccccc3)c2n1	0	31.6µM	?	0
Cc1csc(CN(C)C(=O)CC(c2ccccc2)c2ccc3c(c2)OCO3)n1 (stereo unspecified)	0	0	44.7µM	31.6µM
O=C(Cn1ccc2ccccc2c1=O)N1CCCOC(Cn2cccn2)C1 (stereo unspecified)	0	0	0	0
COc1cccc(CN2CCc3c(cc(C(=O)Nc4cc(OC)cc(OC)c4)n3C)C2)c1	0	?	?	?
CCC1=C(C(=O)OC)C(c2ccc(C)cc2C)N2C(CC(=O)Nc3ccc(OC)cc3)=CSC2=N1 (stereo unspecified)	0	?	44.7µM	0
COc1ccccc1Nc1ccnc(N2CCC(NC(=O)C3CCCC3)CC2)n1	-	?	0	-
O=C1Nc2ccccc2CN(Cc2ccc(F)cc2)C12CCNCC2	-	?	40µM	-
CN1C(=O)c2cccn2CC1C(=O)Nc1ccccc1 (stereo unspecified)	-	0	0	-
CC(=O)N1CCN(c2ccc3nnc(-c4ccccc4)n3n2)CC1	-	?	0	-
COCC(=O)N1Cc2ccccc2OC2(CCN(C(C)C)CC2)C1	-	0	0	-
Cn1cccc1CN1CC(N2CCc3ccccc32)C1	-	0	0	-
COC(=O)N1CCC2(C1)C(=O)N(CCc1ccccc1)c1ccccc12 (stereo unspecified)	0	?	63.1µM!	0
COc1ccccc1OCc1nc2c(n1Cc1ccccc1)C(=O)N(Cc1cccc(Cl)c1)CCN2	0	32µM	?	0
O=c1c2nc(N3CCC(c4ccccc4)CC3)ccc2ncn1Cc1ccccn1	0	0	?	63µM
Cc1noc(C)c1-c1ncc2c(n1)OCCN(Cc1ccccc1)C2=O	0	?	0	0
